Inconclusive results are not listed. More than one record can exist for a structure, and the calls need not agree. Values without a mark were called inactive. Calls of active or inactive are those of the source. Calls follow the shape of the dose curve; as a rule, active = well fitted inhibition curve with a large enough effect; inconclusive = small, poorly fitted or top-dose-only effect; inactive = flat fitted curve, though single readings scatter.
Tested on: KB-3-1
Assay: Cytotoxic Profiling of Annotated Libraries Using Quantitative High-Throughput Screening (AID 1296008); also: nearly all actives have a fitted effect of over 60% in size
Details: Five cell lines viability, CellTiter-Glo ATP luminescence, 48-72 h; max response: active compounds read low
Text: Cell-based phenotypic screening is a commonly used approach to discover biological pathways, novel drug targets, chemical probes and high-quality hit-to-lead molecules. Many hits identified from high-throughput screening campaign are ruled out through a series of follow-up potency, selectivity/specificity, and cytotoxicity assays. Prioritization of molecules with little or no cytotoxicity for a more in-depth downstream evaluation influence the future direction of projects, so cytotoxicity profiling of the screening libraries at early stage is essential for increasing the likelihood of candidate success. […] For the annotated library, we also examined the primary targets and mechanistic pathways regularly associated with cell death. To our knowledge, this is the first study to use high-throughput screening to profile large libraries for cytotoxicity assessment in both normal and cancer cell lines. In summary, the results generated here constitutes a valuable resource for the scientific community and provides insight on identifying cytotoxic compounds with particular mechanisms of action, and prioritizing compounds with suitable cytotoxicity profile for further evaluation.
A pintool (Kalypsys) was used to transfer 23 nL of compound solution to the 1536-well assay plates. After 48 or 72 hr incubation at 37 degree Celsius, 5% CO2 and 95% humidity, 2.5 uL of CellTiter-Glo (Promega) was dispensed into each well using a dispenser (Aspect Automation, St. Paul, MN) with solenoid valves (Lee Valves, Westbrook CT). Plates were left at room temperature for 10 min before imaging the ATP-coupled luminescence using a ViewLux microplate imager (PerkinElmer, Waltham, MA).
% is scaled to controls: 0 for no effect and ±100 for the full control effect; potency is read from the fitted curve at half-maximal effect.

Q: How did the outcome turn out when CCCC(N[C@@H](C)C(=O)N1[C@H](C(=O)O)C[C@@H]2CCCC[C@@H]21)C(=O)OCC (stereo partly specified) was run?
A: The outcome was “inactive”.

Q: With COc1ccc(C(O[C@@H]2O[C@H](CO)[C@@H](O)[C@H](O)[C@H]2O)C(CO)Oc2ccc(/C=C/CO)cc2OC)cc1O (stereo partly specified) as the compound, how does the outcome read?
A: Its outcome is “inactive”.

Q: CC(=O)O[C@H]1[C@H](Oc2ccccc2COC(=O)C2(O)C=CCCC2=O)O[C@H](CO)[C@@H](O)[C@@H]1O (stereo partly specified) was tested. Which max response did it give?
A: The max response was 6.43%.

Q: Which outcome does the source give for CC1(C)CCCC2(C)C(CO)C3CCC2C31 (stereo unspecified) here?
A: Its outcome is “inactive”.

Q: For C[C@]1(OC(=O)/C=C/c2ccccc2)C[C@H](O)[C@]2(O)C=CO[C@@H](O[C@@H]3O[C@H](CO)[C@@H](O)[C@H](O)[C@H]3O)C12 (stereo partly specified), which max response is on record?
A: The max response was 4.61%.

Q: With Cc1c(N2C(=O)c3ccc(C(=O)O)cc3C2=O)c(=O)n(-c2ccccc2)n1C as the compound, how does the outcome read?
A: The outcome was “inactive”.

Q: For CC1(C)NC2N(C1=O)c1ccccc1C2(O)CC(C(=O)O)n1cnc2ccccc2c1=O (stereo unspecified), which outcome is on record?
A: Its outcome is “inactive”.

Q: Cc1c(CN(C)C(=O)/C=C/c2cnc3c(c2)CCC(=O)N3)oc2ccccc12 was tested. Which max response did it give?
A: The max response was 9.61%.

Q: Which max response does the source give for CC1=C2C(=O)C=C(CO)[C@@H]2[C@H]2OC(=O)[C@H](C)[C@@H]2[C@@H](O)C1 here?
A: Its max response is 1.39%.

Q: With CC(C)CC(=O)OC[C@H]1O[C@@](COC(=O)CC(C)C)(O[C@H]2O[C@H](CO)[C@@H](O)[C@H](O)[C@H]2OC(=O)CC(C)C)[C@@H](OC(=O)CC(C)C)[C@@H]1O as the compound, how does the max response read?
A: The max response was 6.03%.

Q: COc1ccc(C)c2sc(NC(=O)c3ccncc3)nc12 was tested. Which outcome did it give?
A: The outcome was “inactive”.

Q: With CC1(C)CCC(C)(C)c2cc3c(cc21)Sc1ccccc1N=C3c1ccc(C(=O)O)cc1 as the compound, how does the max response read?
A: The max response was -15.5%.

Q: With CN1C(=O)c2ccccc2-n2c(nc3ccccc3c2=O)/C1=C/c1ccccc1 as the compound, how does the outcome read?
A: The outcome was “inactive”.

Q: With O=C(Nc1cccc(C(F)(F)F)c1)c1cc(Br)cc(Br)c1O as the compound, how does the Potency read?
A: The Potency was 16.4 µM (active).

Q: For CO/N=C(/C(=O)N[C@@H]1C(=O)N2C(C(=O)O)=C(CSC(=O)c3ccco3)CS[C@H]12)c1csc(N)n1, which outcome is on record?
A: The outcome was “inactive”.

Q: What about the max response of the same compound?
A: Its max response is -14.5%.

Q: How did the max response turn out when CC1CCC2(C)C(CC(O)C(O)C23CO3)C1(C)CCC1=CC(=O)OC1O (stereo unspecified) was run?
A: Its max response is 4.04%.

Q: How did the max response turn out when COC1=CC(=O)C[C@@H](C)[C@]12Oc1cc(OC)cc(OC)c1C2=O was run?
A: Its max response is 5.37%.

Q: How did the max response turn out when CCOC(=O)[C@H](CCc1ccccc1)CC1(C(=O)N[C@H]2CCc3ccccc3N(CC(=O)O)C2=O)CCCC1 was run?
A: Its max response is -2.38%.

Q: COc1cc([C@H]2OC[C@@H]3[C@@H](c4ccc(O[C@@H]5O[C@H](CO)[C@@H](O)[C@H](O)[C@H]5O)c(OC)c4)OC[C@]23O)ccc1O was tested. Which max response did it give?
A: Its max response is 3.2%.

Q: How did the max response turn out when C=C1C(OC(C)=O)C(=O)C2C(C)(C)C(OC(C)=O)CCC2(C)C1CC(OC(C)=O)/C(C)=C/COC(C)=O (stereo unspecified) was run?
A: Its max response is -4.48%.

Q: CC1(C)CC2C(C1)C1(C)CCC13OC3(CO)C2O (stereo unspecified) was tested. Which outcome did it give?
A: Its outcome is “inactive”.

Q: C=CC(C)(O)CC/C=C(\C)C(=O)OC1CC2(C(=O)O)CCC3(C)C(=CCC4C5(C)CCC(OC6OC(COC7OCC(O)C(O)C7O)C(O)C(OC7OCC(O)C(O)C7O)C6OC6OC(CO)C(O)C(O)C6OC6OCC(O)C(O)C6O)C(C)(C)C5CCC43C)C2CC1(C)C (stereo unspecified) was tested. Which outcome did it give?
A: The outcome was “inactive”.

Q: How did the outcome turn out when CC[C@H](/C=C/[C@@H](C)[C@H]1CC[C@H]2[C@@H]3CC=C4C[C@@H](O)CC[C@]4(C)[C@H]3CC[C@]12C)C(C)C was run?
A: The outcome was “inactive”.

Q: For C=C1CCC(OC(C)=O)C2(C)CC3(O)OC(=O)C(C)=C3CC12 (stereo unspecified), which max response is on record?
A: Its max response is 4.81%.

Q: C/C=C1/[C@H](O[C@@H]2O[C@H](CO)[C@@H](O)[C@H](O)[C@H]2O)OC=C(C(=O)OC)[C@H]1CC(=O)O[C@@H]1O[C@H](CO)[C@@H](O)[C@H](O)[C@H]1O was tested. Which outcome did it give?
A: The outcome was “inactive”.

Q: With O=C(c1ccc(NS(=O)(=O)c2cccc3cccnc23)cc1)N1CCN(CC2CC2)CC1 as the compound, how does the max response read?
A: Its max response is -0.69%.

Q: With CN(C)C/C=C/C(=O)Nc1ccc(C(=O)Nc2cccc(Nc3ncc(Cl)c(-c4c[nH]c5ccccc45)n3)c2)cc1 as the compound, how does the Potency read?
A: The Potency was 0.184 µM (active).

Q: Which max response does the source give for CC(=O)N[C@H]1CCN(c2ccc(C3=NOC(CN[S+](=O)([O-])C(C)C)C3)cc2F)C1 (stereo partly specified) here?
A: The max response was -0.511%.

Q: How did the max response turn out when CO[C@@H]1[C@@H](O[C@@H]2O[C@H](C)[C@@H](O[C@H]3C[C@@](C)(O)[C@@H](OC(=O)CC(C)C)[C@H](C)O3)[C@H](N(C)C)[C@H]2O)[C@@H](CC=O)C[C@@H](C)C(=O)/C=C/C2OC2C[C@@H](C)OC(=O)C[C@H]1OC(C)=O (stereo partly specified) was run?
A: Its max response is 20.2%.

Q: How did the max response turn out when Cc1coc2c1CC1OC1(C)CCC1OC1(C)C2 (stereo unspecified) was run?
A: The max response was 8.78%.

Q: For COc1ccccc1[C@@H]1C2=C(CC(C)(C)CC2=O)Nc2n[nH]c(C(F)(F)F)c21, which outcome is on record?
A: Its outcome is “inactive”.

Q: With OC[C@H]1O[C@@H](Oc2cc(O)cc(-c3cc4ccc(O)cc4o3)c2)[C@H](O)[C@@H](O)[C@@H]1O as the compound, how does the max response read?
A: The max response was 4.55%.

Q: For COc1cc(N2CCC(N(C)C)CC2)ccc1Nc1ncc(Cl)c(Nc2ccccc2P(C)(C)=O)n1, which Potency is on record?
A: The Potency was 4.11 µM (active).

Q: C/C=C(\C)C(=O)O[C@@H]1CC2[C@@H](CC=C3C[C@@H](O[C@H]4C[C@H](OC)[C@H](O[C@H]5C[C@H](OC)[C@H](O[C@H]6C[C@H](OC)[C@H](O[C@H]7C[C@@H](OC)[C@H](O[C@@H]8O[C@H](CO)[C@@H](O)[C@H](O)[C@H]8O)[C@@H](C)O7)[C@@H](C)O6)[C@@H](C)O5)[C@@H](C)O4)CC[C@@]32C)[C@@]2(O)CC[C@H](C(C)=O)[C@@]12C (stereo partly specified) was tested. Which max response did it give?
A: Its max response is -8.02%.

Q: Which outcome does the source give for O=C(/C=C/c1ccc(O)cc1)O[C@H]1[C@@H]2C=CO[C@@H](O[C@@H]3O[C@H](CO)[C@@H](O)[C@H](O)[C@H]3O)[C@@H]2[C@@]2(CO)O[C@@H]12 here?
A: Its outcome is “inactive”.

Q: Which max response does the source give for C=C1CC2C3(C)C(OC(C)=O)CC(=O)OC(C)(C)C3C(O)C(OC(C)=O)C2(C)C2C(=O)OC(C)C(=O)C12C (stereo unspecified) here?
A: Its max response is 8.43%.

Q: How did the outcome turn out when COC1CC(OC2CCC3(C)C(=CCC4C3CCC3(C)C(C(C)O)CCC43O)C2)OC(C)C1OC1OC(C)C(OC2OC(COC3OC(COC4OC(CO)C(O)C(O)C4O)C(O)C(O)C3O)C(O)C(O)C2O)C(OC)C1O (stereo unspecified) was run?
A: The outcome was “inactive”.

Q: Which outcome does the source give for Cc1cc(O)cc(Oc2cc(C)c(C(=O)O)c(O)c2)c1 here?
A: Its outcome is “inactive”.

Q: Which max response does the source give for COC(=O)[C@H]1[C@H]2C[C@@H]3c4[nH]c5ccccc5c4CCN3C[C@H]2C[C@@H](OC(=O)c2cc(OC)c(OC)c(OC)c2)[C@@H]1OC here?
A: Its max response is -19.2%.

Q: And the Potency?
A: Its Potency is 7.31 µM (active).
